Assay outcomes from PubChem.
TDP1 cell noCPT = qHTS for Inhibitors of human tyrosyl-DNA phosphodiesterase 1 (TDP1): qHTS in cells in absence of CPT; DT40 Tdp1-/- hTDP1 cells, no CPT, ATP luminescence, 48 h; Potency, µM (series often up to 46.2 µM), for the others: top-dose activity change, negative = growth inhibition, hits mostly inhibitors; 420,000 tested, 15% active; AID 686978, 2013; also: potency is read from the fitted curve at half-maximal effect; nearly all actives have a fitted effect of over 55% in size
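Growth of hTDP1-complemented DT40 Tdp1-knockout cells is measured by ATP luminescence after at least 48 hr compound exposure at 37 °C, with DMSO substituting for the 20 nM CPT used in the parallel screen.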
IL1B secr inh = inflammasome signaling inhibition, IL-1 beta readout. THP-1 LPS/ATP IL-1B secretion, AlphaLISA, 16 h; stronger effect = lower value. activity change, % at 57.5 µM. 360,000 tested, 4.7% active. AID 743279; in the data active = activity change below about -50%; inconclusive = mostly about -30% to -49%
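Secreted IL-1B measured by AlphaLISA bead assay after 16 h compound exposure of THP-1 cells; compounds (final up to 57.5 uM) added 1 h before LPS (250 ng/mL) and ATP (1.25 mM) stimulation; lower signal means less secretion.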
DT40 TDP1 CPT = growth inhibition of DT40 Tdp1-/-;hTDP1 cells with camptothecin (screen for TDP1 inhibitors); chicken DT40 Tdp1-/-;hTDP1 cells + 20 nM CPT, ATP luminescence, 48 h; Potency, µM (titrated, usually from 46.2 µM), inactives show at the top dose activity change, negative = growth inhibition, usual class: inhibitors; 420,000 tested, 12% active; also: potency is read from the fitted curve at half-maximal effect; nearly all actives have a fitted effect of over 55% in size
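Chicken DT40 Tdp1-/- cells complemented with human TDP1, 400 cells/well, exposed to compounds plus 20 nM camptothecin for at least 48 h at 37 C; viability read as ATP content by CellTiter-Glo luminescence.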
HT1080-NT tox = kills 2HG-producing HT-1080-NT fibrosarcoma cells | 360,000 tested, 1.6% active | Potency, µM (top dose mostly 46.1 µM), inactives show at the top dose activity, negative = less viability, most hits filed as cytotoxic | HT-1080-NT fibrosarcoma viability, CellTiter-Glo ATP luminescence, 48 h | AID 686970;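 also: NT is the 2HG producing partner of a matched IDH1 knockdown line; potency is read from the fitted curve at half-maximal effect; 0% = DMSO-treated cells and -100% = media-only wells without cells; nearly all actives have a fitted effect of over 55% in size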
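Luminescent CellTiter-Glo readout after 48 hours of compound exposure at 37 degrees C defined viability of HT-1080-NT cells. Activity was normalized to DMSO wells and cell-free media wells; concentration-response curves were fitted and assigned curve classes.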
HT1080 IDH1KD tx = toxicity to HT-1080 IDH1 knockdown cells (counter line) | HT-1080 IDH1 knockdown viability, ATP luminescence, 48 h | Potency, µM (series often up to 46.1 µM), for inactives: at the top dose activity, negative = toxicity, actives largely listed as cytotoxic | 360,000 tested, 2% active;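 also: potency is read from the fitted curve at half-maximal effect; 0% = DMSO wells and -100% = cell-free medium wells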
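In this qHTS, HT-1080 cells depleted of IDH1 are exposed for 48 h at 37 °C to compound titrations. Toxicity is scored from CellTiter-Glo luminescence, with DMSO as full viability and medium alone as none.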
An asterisk follows results filed as active; ? = inconclusive; . = no result shown; ! = not confirmed by another sample; [ ] = dose if it differs, or a comment. In the library only some 19% were active in any assay of this set; here they are far more common. Unless noted, calls follow the shape of the dose curve; as a rule, active = well fitted curve in the direction sought with a large enough effect; inconclusive = small, poorly fitted or top-dose-only effect, or another doubt; inactive = no such curve, though single readings can be large; an effect the other way counts as inactive or inconclusive. Unless noted, % is scaled to controls: 0 for no effect and ±100 for the full control effect.

SMILES	TDP1 cell noCPT	IL1B secr inh	DT40 TDP1 CPT	HT1080-NT tox	HT1080 IDH1KD tx
COc1ccc(CCCNC(=O)C2CCC(=O)N(CC3CCCCC3)C2)cc1 (stereo unspecified)	18µM*	-6	16µM*	-6%	-15%
CCN1CCC(N(Cc2ccc(F)cc2)C(=O)Nc2cc(Cl)ccc2C(=O)OC)CC1	-5%	.	-14%	.	.
Cc1cccc(-n2ncc3c(Nc4ccc(F)cc4)ncnc32)c1	?	?	?	1%	-8%
CN(C)c1cc(NC(=O)CNC(C)(C)C)c(O)c2c1C[C@H]1C[C@H]3[C@H](N(C)C)C(=O)C(C(N)=O)=C(O)[C@@]3(O)C(=O)C1=C2O	4%	.	10%	.	.
C=CCSc1ncnc2c1oc1nc3c(cc12)COC(C)(C)C3	18µM*	10	-20%	17%	3%
COCCn1c(=NC(=O)CSCC(=O)N2CCOCC2)sc2cc(C)ccc21	?	-2	-6%	-2%	0%
CC(=O)N1C[C@H]2CON(C)[C@H]2C[C@H]1c1cccc(-c2cc(Cl)cc(Cl)c2)c1	23µM*	-23	?	-12%	-7%
Cc1nc(C(=O)Nc2ccc(Cl)cc2)sc1C1(C)CC(c2cccc([N+](=O)[O-])c2)=NO1 (stereo unspecified)	?	-6	?	5%	-12%
CC#CC#Cc1cccc(=O)o1	?	-75*	?	?	21µM*
O=C(CSc1nnc(-c2ccc(O)cc2)o1)Nc1ccccc1	-20%	-3	6%	-11%	-15%
Cc1ccc(C)c(C(=O)CSc2nc3ccccc3c(=O)[nH]2)c1	?	1	2%	-5%	3%
Cc1nc2ccccc2n1Cc1ccc(Cl)cc1	7.3µM*	-14	10µM*!	?	?
O=C(NC1CC1)[C@@H]1C[C@@H](Sc2nc3ccccc3[nH]2)CN1CC1CCCCC1	?	.	-3%[9.04 µM]	.	.
COc1ccc(OC)c(CCNC(=O)c2c(C)oc3ncn(C)c(=O)c23)c1	-4%	.	-22%	.	.
Cc1ccc(N=C2NC(=O)/C(=C\c3cccs3)S2)cc1C	?	-8	?	-19%	-27%
CC(C)(C)c1ccc(-c2nnc(SCCN3C(=O)c4ccccc4C3=O)o2)cc1	-9%	-4	10%	7%	9%
COc1ccc(NS(=O)(=O)c2cccc(C(=O)N3CCCCCCC3)c2)cc1	15µM*	0	?	0%	-2%
COc1ccc(OC(=O)c2nc(SCc3ccccc3C)ncc2Cl)cc1	-21%	.	-17%	.	.
O=C(NC1CCCCC1)c1ccc2ccccc2c1O	15µM*	-61*	?	-19%	0%
CCOC(=O)N1CCN(C(=O)COC(=O)C2CCN(S(=O)(=O)c3c(C)c(C)cc(C)c3C)CC2)CC1	?	11	?	3%	3%
O=[N+]([O-])/C(C(Cl)=C(Cl)Cl)=C(\Sc1ccccc1)N1CCCCC1	23µM*	-16	18µM*	-5%	-5%
CN(/N=C/c1cc(Cl)cc(Cl)c1O)C(=S)NC(C)(C)C	16µM*	0	?	?	-20%
CCC(C(=O)Nc1ccccc1C(=O)OC)n1c(C)c2cnn(-c3ccccc3)c(=O)c2c1C (stereo unspecified)	?	.	26µM*	.	.
CCCCNC(=O)C[C@@H]1C[C@@]2(C(=O)OC)CCCCC=C2N(Cc2cccc3ccccc23)C1=O	?	-22	?	?	?
COc1ccc(-c2cc(C(F)(F)F)nc(-n3ccnc3C)n2)cc1	21µM*	0	?	-1%	-2%
SMILES	TDP1 cell noCPT	IL1B secr inh	DT40 TDP1 CPT	HT1080-NT tox	HT1080 IDH1KD tx
CCN1C(=O)[C@H]2[C@@H](c3ccc(C)cc3)N[C@]3(CCCN(Cc4ccc(C(F)(F)F)cc4)C3=O)[C@H]2C1=O	10µM*	17	13µM*	-6%	-1%
O=C1NC(=Nc2ccccc2)S/C1=C\c1cccn1-c1ccccc1	21µM*	-5	9.2µM*	?	?
O=C(C[C@@H]1C/C=C/CC[C@H](Cc2ccc(F)cc2)C(=O)O[C@H](c2ccccc2)CNC1=O)NCCO	-10%	-2	-1%	14%	-1%
Cc1cc(=O)[nH]c(SCc2nc3ccc([N+](=O)[O-])cc3[nH]2)n1	-11%	33	12%	-13%	-1%
O=C(N/C(=C/c1cccs1)C(=O)N1CCOCC1)c1ccccc1	-4%	-10	-2%	1%	16%
COc1ccc(-n2c(=O)cnc3cnc(OC)nc32)cc1	0%	.	-3%	.	.
CCN1C(=O)/C(=C\c2nc3ccccc3c(=O)n2CC)c2ccccc21	29µM*	-86*	16µM*	-16%	-25%
COc1cc(N)c(Cl)cc1C(=O)CCC1CCN(CCNS(C)(=O)=O)CC1	-14%	.	-15%	.	.
CCc1noc(C)c1C(=O)NNC(=O)c1cc(OC)cc(OC)c1	21%	2	0%	0%	2%
CCOC(=O)c1ccc(N=Cc2c(O)c3ccccc3oc2=O)cc1	-12%	37	1%	-17%	?
Cc1cccc(NC(=O)Cn2c(=O)n(CCc3ccccc3)c(=O)c3ccccc32)c1	?	.	-19%	.	.
CCOc1ccc2nc(N3CCC(C(=O)N4CCN(C(=O)c5ccco5)CC4)CC3)sc2c1	23µM*	1	?	8%	7%
O=C(c1ccc2oc(Cc3ccc(Cl)cc3)nc2c1)N1CC[C@H](O)C1	4%	1	-8%	-14%	-23%
O=C(CSc1nc2[nH]ncc2c(=O)[nH]1)NCc1ccc(F)cc1	-7%	24	6%	-2%	-4%
CN(C)c1ccccc1-c1cc(NC=O)c2ncc(-c3cccc(C(F)(F)F)c3)n2c1	23µM*	-74*	?	?	29µM*
CCc1cc(C(=O)Cc2nc3ccccc3[nH]2)c(O)cc1O	?	68	-22%	-28%	-17%
CCN(CC)c1ccc(S(=O)(=O)N2CCCCC2)cc1NC(=O)C1CCC1	?	-18	18µM*	0%	1%
COc1ccccc1NS(=O)(=O)c1cc(NC(=O)c2ccc(NC(C)=O)cc2)ccc1N1CCOCC1	5.8µM*	-2	2.3µM*	2%	3%
COc1ccc(OC)c(NC(=O)c2c(NCc3ccc(OC)c(OC)c3)sc3c2CCC3)c1	16µM*	.	15µM*	.	.
COc1ccccc1NC(=O)COc1cccc2c1CCNC2=O	6.5µM*	-2	10µM*	-16%	-10%
Fc1ccc(-c2nn3c(C4COc5ccccc5O4)nnc3s2)cc1 (stereo unspecified)	-27%	15	?	2%	3%
COc1ccccc1NS(=O)(=O)c1cc(NC(=O)C(C)(C)C)ccc1N1CCOCC1	-23%	-18	?	12%	11%
Cc1ccoc1C(=O)N1CCCCC1C(=O)O (stereo unspecified)	18µM*	22	?	14%	-6%
